Sampled rows, rich in hits. Any-hit rate of the full collection: about 4.1%.
MEKK2 WT-MEK5: modulators of MEK5 binding to wildtype MEKK2, primary screen, biochemical, multiplex bead flow cytometry, Alexa488-MEK5; Alexa488-MEK5 binding to MEKK2 WT; actives lie on both sides; binding response (% of control), % at 10 µM; 290,000 tested, 1.1% active; AID 1531, 2009; in the data active = binding response below about 67% or above about 130%
MEKK3 PB1 HTS: modulators of MEKK3-MEK5 PB1 binding, primary screen, biochemical, wildtype MEKK3, multiplex bead flow cytometry, Alexa488-MEK5; Mitogen-activated protein kinase kinase kinase 3 (Homo sapiens), Q99759; bead-based flow cytometry, Alexa488-MEK5 binding to MEKK3; actives lie on both sides; 0 = blocked by unlabeled MEK5, 100 = vehicle; binding response (% of control), % at 10 µM; 290,000 tested, 1.4% active;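 active = binding response more than 3 SD above or below the average of its plate-row segment, actives on both sides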;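 also: Alexa488 bead fluorescence after subtracting the streptavidin-only scavenger bead signal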
Target sequence (Q99759 whole entry, looked up): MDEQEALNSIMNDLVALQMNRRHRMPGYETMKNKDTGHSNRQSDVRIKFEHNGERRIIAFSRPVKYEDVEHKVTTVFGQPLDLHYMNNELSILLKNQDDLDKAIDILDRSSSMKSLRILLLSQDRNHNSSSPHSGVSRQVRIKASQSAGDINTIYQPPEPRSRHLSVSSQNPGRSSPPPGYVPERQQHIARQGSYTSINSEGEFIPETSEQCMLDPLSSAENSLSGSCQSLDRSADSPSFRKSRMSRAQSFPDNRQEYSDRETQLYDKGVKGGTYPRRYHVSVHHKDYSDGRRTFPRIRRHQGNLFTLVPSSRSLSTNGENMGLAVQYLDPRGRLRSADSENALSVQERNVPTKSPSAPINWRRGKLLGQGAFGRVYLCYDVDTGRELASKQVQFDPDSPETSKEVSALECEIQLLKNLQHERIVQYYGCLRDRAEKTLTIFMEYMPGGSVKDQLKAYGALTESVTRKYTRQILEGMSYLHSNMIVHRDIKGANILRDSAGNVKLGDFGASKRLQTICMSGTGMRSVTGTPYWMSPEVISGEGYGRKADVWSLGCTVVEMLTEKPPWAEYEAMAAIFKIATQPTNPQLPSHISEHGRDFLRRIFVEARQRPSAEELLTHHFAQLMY
CHT inh: inhibitors of human choline transporter CHT | B-score at 10 µM | CHT-expressing cells, membrane potential dye, choline response; stronger effect = lower value | 310,000 tested, 0.86% active | AID 488975, 2010;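 active = B-score over 3 SD under the library average, and starting fluorescence ratio not unusually high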;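 also: choline stimulus applied at its EC90 after an EC20 pre-addition; B-score computed on integrated fluorescence ratio after choline addition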
CHT PAM: CHT positive allosteric modulators, primary screen, cell-based, membrane potential dye, choline EC20. B-score at 10 µM. CHT-expressing cells; stronger effect = higher value; LV-AA mutant CHT in HEK293 cells. High affinity choline transporter 1 (Homo sapiens), Q9GZV3. 310,000 tested, 0.49% active;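 active = initial fluorescence not abnormally high and integrated response B-score, plate-corrected, over 3 SD above library mean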
Mot1-301 SUMO: yeast Mot1-301 growth rescue at high temperature, primary screen, SUMOylation pathway inhibitor project, S. cerevisiae, ATP luminescence, 38.5C; S. cerevisiae Mot1-301 growth rescue; percent above DMSO median, 100 means doubled; growth rescue, % at 18.8 µM; 320,000 tested, 1% active;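 active = every valid replicate shows activation above 250% relative to neutral control wells; inactive = the rest, any valid replicate at or below 250%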;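 also: OY570 slx delta 5 strain wells were the positive control but not used for scaling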
MEKK2 mut-MEK5: MEK5 binding signal on mutant MEKK2 PB1, primary screen, biochemical, multiplex bead flow cytometry, Alexa488-MEK5; Alexa488-MEK5 binding to MEKK2 mutant; percent response, % at 10 µM; 290,000 tested, 0.35% active; in the data active = percent response above about 24%, passing the limit was not always enough
CHT act confirm: CHT activators, confirmation, cell-based, membrane potential dye, duplicate; CHT-expressing cells, membrane potential dye fluorescence (FDSS); % of choline EC20–EC90 response window; HEK293 expressing CHT LV-AA mutant; choline added at its EC20; shares compounds with CHT PAM; AID 504833, 2011; activation, % at 10 µM; 2,500 tested, 91% active;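 active = primary screen active, with duplicate mean activation above negative control mean plus 3 SD, cut at about 11% in these data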
HEK293 MP dye: membrane potential response in parental HEK293 cells, counter-screen for CHT activator project, cell-based, membrane potential dye. membrane potential dye fluorescence (FDSS); measured after EC20 choline addition. AID 623908, 2012. ratio readout change at 10 µM, hits read low. 2,500 tested, 62% active. shares compounds with CHT PAM;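 active = duplicate-averaged ratio beyond 3 SD from buffer wells, up or down, though filed actives are nearly all decreases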
Starred values were filed as active, the others as inactive; i = inactive; . = no result given.

SMILES	MEKK2 WT-MEK5	MEKK3 PB1 HTS	CHT inh	CHT PAM	Mot1-301 SUMO	MEKK2 mut-MEK5	CHT act confirm	HEK293 MP dye
COc1cccc(OC)c1OCCCCc1c(C)n[nH]c1C	102	105	i	i	0	4	.	.
Cc1cc(Oc2ccc(C)c(Cl)c2)nc(SCC(=O)c2ccccc2)n1	99	100	i	7.2*	37	-2	56*	i
CCCCC1CCC(C(=O)NCC(c2ccco2)N2CCOCC2)CC1 (configuration not stated)	104	100	i	i	17	2	.	.
O=c1c2ccccc2nc(SCCN2CCCCC2)n1CCc1ccccc1	120	100	i	7.8*	181	0	4	-27*
O=C(CCc1ccccc1)NNC(=O)c1cc(Cl)ccc1O	105	100	i	i	-9	1	.	.
CC1(C)Cc2c(sc3nc4n(c(=N)c23)CCC4)CO1	101	98	i	8.5*	-12	3	50*	-63*
CCCN(CCC)CCCNC(=O)c1cn(CC)c2ccc(S(=O)(=O)N3CCOCC3)cc2c1=O	99	101	i	i	-13	-3	.	.
CCN(C(=O)c1cc2c(=O)n3ccccc3nc2n1C)C1CCCCC1	101	102	i	i	-6	-1	.	.
COC1=C(Nc2ccccc2OC)C(=O)c2ccccc2C1=O	85	83	i	8.7*	9	-25	37*	-41*
NC(=S)N=Nc1c(O)n(CCCl)c2ccccc12	97	103	i	i	-32	1	.	.
CC(C)NC(=O)N(C)C[C@H]1Oc2c(NC(=O)C3CC3)cccc2C(=O)N([C@H](C)CO)C[C@@H]1C	.	.	.	.	0	.	.	.
CCC(C)(C(=O)NC1CCCC1)N(C(=O)CC1NC(=O)NC1=O)c1c(C)n(C)n(-c2ccccc2)c1=O (configuration not stated)	101	100	i	i	-11	1	.	.
COC(=O)COc1ccc(=O)n(-c2ccccc2)n1	98	96	i	i	-6	0	.	.
CC(C)(C)c1cc(Cl)ccc1OCCOCCN1CCCC1	124	102	i	i	103	10	.	.
CCCCN(C)CCNS(=O)(=O)c1ccc2c(c1)n(C)c(=O)c(=O)n2C	98	100	i	17*	10	10	76*	-84*
Cc1nn2c(=O)cc(COC(=O)c3ccc(S(=O)(=O)N4CCCCC4)cc3)nc2s1	.	.	i	i	-10	.	.	.
CC(C)CSc1nsc(N)n1	106	108	i	i	3	5	27*	i
CC1COc2c(N3CCN(C)CC3)c(F)cc3c(=O)c(C(=O)O)cn1c23 (configuration not stated)	112	108	i	8.7*	-17	4	44*	-44*
Cc1cc(Nc2cccc(Cl)c2Cl)n2ncnc2n1	103	105	i	i	-18	-1	.	.
COc1nnc(-c2ccc(N3CCOCC3)c(NC(=O)C3CCCCC3)c2)c2ccccc12	102	103	i	i	-6	6	7	i
Cc1cc(C)n(CCNC(=O)c2ccco2)n1	107	100	i	i	234	5	.	.
Cc1cc(N2CCN(C)CC2)ccc1NC(=O)c1ccc(-c2ccc(Cl)cc2)o1	.	.	i	i	4	.	4	i
N=c1c2c(n(Cc3ccc(F)cc3)c3c1CCC3)CCC2	86	74	i	7.1*	-3	-15	49*	-50*
Cc1sc(NC(=O)c2ccccc2)c(C(=O)NCCN(C)C)c1C	102	101	i	i	-11	7	37*	-57*
Cc1cc(N2CC(C)OC(C)C2)nc2ccccc12 (configuration not stated)	96	94	i	6.6*	111	-6	28*	-55*
SMILES	MEKK2 WT-MEK5	MEKK3 PB1 HTS	CHT inh	CHT PAM	Mot1-301 SUMO	MEKK2 mut-MEK5	CHT act confirm	HEK293 MP dye
Oc1cccc(/C=N/N2CCN(C3c4ccccc4-c4ccccc43)CC2)c1	98	103	i	i	-6	5	.	.
COc1cccc(-c2c(NC(=O)c3ccco3)oc3ccc(Cl)cc3c2=O)c1	93	98	i	i	6	-1	.	.
N#CCC(=O)NNc1c([N+](=O)[O-])cc(C(F)(F)F)cc1[N+](=O)[O-]	100	98	i	i	-22	0	27*	-44*
O=C(c1nc2ccccn2c1CN1CCCC(O)C1)N1CCN(C2CCCCC2)CC1 (configuration not stated)	104	97	i	i	-10	4	75*	-57*
O=C(CSc1nc(C2CC2)nc2ccccc12)N1c2ccccc2Sc2ccccc21	.	.	i	i	-2	.	.	.
CCOc1cccc(CN2CCN(CCCc3ccccc3)C(CCO)C2)c1O (configuration not stated)	108	105	i	i	-2	6	.	.
Cc1ccc(N2C(=O)c3cccc([N+](=O)[O-])c3C2=O)cc1C	98	100	i	i	13	-3	.	.
OCCNc1nc(Nc2cc(Cl)ccc2OC2CCCC2)nc(N2CCCC2)n1	109	103	i	i	273	-1	.	.
CC1(C)Cc2c(C#N)c(OCC(=O)c3ccc(Cl)cc3)nc(-c3ccco3)c2CO1	99	103	i	13*	-1	4	9	i
NCCCCCC(=O)Nc1ccncc1	98	104	i	i	-3	-9	18*	-35*
O=C(c1ccccc1CCc1ccccc1)N1CCN(c2ccccn2)CC1	102	99	i	6.5*	88	0	27*	i

Assay outcomes deposited in PubChem by several laboratories.
